These results are taken from PubChem BioAssay (NCI).

Molecules are shown by their SMILES. The panel holds about 83,000 compounds, 20% with a hit somewhere; the sample as a whole holds those more often.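 Cell lines were cultured in 96-well plates, exposed to a single compound concentration, and assessed for percent growth 48 hours later.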 Unmarked numbers belong to inactive results. Active and inactive are the calls of the source. How the source made its calls: active means growth percent below 10; inactive means the rest.

One assay concerns K-562 leukemia. In words: NCI-60 one-dose screen, 48 h (100 = growth as untreated, 0 = no growth, -100 = all killed). As to conditions: 10 µM unless noted.
As for `CC(C)(C)CC(C)(C)Nc1c(-c2c(O)c3ccccc3oc2=O)nc2sccn12`, the growth was 101%.
The same measure, in the same setting: the value for `O=C1NC(=O)C(=Cc2cc(-c3ccc(Cl)cc3)n(-c3ccccc3)n2)C(=O)N1` was 90.6%; that for `CCOC(=O)c1c2c(n3ccc(NC(=O)CCN4CCCC4)cc13)C(=O)c1ncccc1C2=O` was -40.3% (active).
Take `COc1ccc(-c2ccc(-c3ccc(C(=N)N)o3)o2)cc1`: the growth was -9.69% (active).
The same measure, in the same setting: for `CC(C)c1nc(N(C)S(C)(=O)=O)nc(-c2ccc(F)cc2)c1/C=C/C(=O)C[C@@H](O)CC(=O)O` the value was 90.9%.
On the same count and under the same terms, for `CCOc1cc(\C=N/N=C(N)/C(N)=N\N=C/c2ccc(O)c(OCC)c2)ccc1O` the value was 83%.

The next assay relates to MALME-3M melanoma. The description is as above. As to conditions: 10 µM unless noted.
For `C=C1C(=O)O[C@H]2[C@H]1CC/C(COC(=O)NCc1ccc(Cn3c(=O)sn(CCCC)c3=O)cc1)=C\CC[C@@]1(C)O[C@@H]21`, the growth is -24.1% (active).
For `O=C(Nc1ncc(Cc2ccccc2)s1)c1cc(-c2ccccc2)nc2ccccc12`, the growth is 98%.
As for `CC(=O)Oc1ccccc1C(=O)N(Cc1ccc2c(Cl)cc(Cl)c(O)c2n1)c1ccccc1`, the growth was 69.3%.
The same measure, in the same setting: the value for `O=C(Nc1ccccc1)Nc1ccccc1CNc1nc(Nc2ccc(OCCN3CCCC3)cc2)ncc1Cl` was 71.2%; that for `C#Cc1ccc(NC(=O)Cc2ccc(/C=C/C(=O)c3nccn3C)cc2)cc1` was 95.7%; that for `O=C(O)c1nn(-c2ccc(Cl)cc2)nc1N1CCCC1` was 90%.
`CCc1ccc(Cc2cnc(NC(=O)c3cc(C)oc3C)s2)cc1`: the growth is 56%.
Still for that read-out and setting: the value for `O=C(NCCN1CCOCC1)c1cncnc1Nc1ccc2c(ccn2Cc2ccccn2)c1` was 102%; that for `CC/C(=C(/c1ccc(Cl)cc1)c1ccc(OCCN2CCCCCC2)cc1)c1ccccc1` was 98.5%; that for `CC(=O)OCC(=O)O[C@@H]1C[C@]2(C(C)C)O[C@@]1(C)[C@@H]1CC[C@@H](C)[C@H]1[C@@H]2OC(=O)/C=C/c1ccccc1` was 101%.
The same measure, in the same setting: for `COc1ccc(C(=O)/C=C/c2ccc(C)cc2)cc1S(N)(=O)=O` the value was 96.9%; for `Cc1ccc(Nc2oc(-c3ccccc3)nc2[P+](c2ccccc2)(c2ccccc2)c2ccccc2)cc1`, -61.6% (active); for `COc1ccc(N/N=C/c2ccc3c(c2)Sc2ccccc2N3C)cc1`, 107%.
The same measure, in the same setting: for `COc1ccc(N2C(=O)/C(=C/C(Cl)=C/c3ccc([N+](=O)[O-])cc3)SC2=S)cc1` the value was 26.4%; for `COc1ccc(C2=C/C(=C\c3ccccc3O)C(=O)N2Cc2ccccc2)cc1`, 63.4%; for `COC(=O)[C@H]1Cc2c([nH]c3ccccc23)[C@H](c2ccc3c(c2)OCO3)N1`, 99.8%.
For `O=C(Nc1ncc(Cc2ccccc2)s1)c1ccc2c(c1)OCCO2`, the growth is 57.9%.
Still for that read-out and setting: for `CC(=O)CC(=O)c1ccccc1.[Cu+2]` the value was 95.2%; for `COC1CC(O)C2=C(CC3C(/C(C)=C\CC=C(C)C)CCC3(C)O2)C1=O` (configuration not stated), 102%; for `Nc1c(C(=O)c2ccc(Cl)cc2)sc(Nc2ccccc2)c1-c1nc2ccccc2s1`, 20.7%.
On to `C=CC(=O)Nc1ccc2ncnc(Nc3cccc(NS(=O)(=O)CCC)c3Cl)c2c1`, for which the growth was 7.81% (active).
With `CCN1C(=O)N(CC)C2C1NC(=S)N2/N=C/C=C/c1ccccc1` (configuration not stated), the growth is 53.7%.
Same read-out and setting: for `Oc1cccc2c1NCCC2` the value was -0.428% (active).
The same measure, in the same setting: the value for `CCOC(=O)c1cnc2sc(-c3ccc(OC)cc3)nc2c1Cl` was 76.3%; that for `Cc1ccc2nc(/C=C/c3ccc(N(C)C)cc3)cc(C)c2c1` was 39.8%.
The same measure, in the same setting: for `C=CCOC(=O)C1=C(C)N(CC)C(=O)N(CC)C1c1c(Cl)n(C)c2ccccc12` (configuration not stated) the value was 96.2%.
For `C=C(C)[C@@H]1CC[C@]2(COC(=O)c3cccnc3)CC[C@]3(C)[C@H](CC[C@@H]4[C@@]5(C)CCCN(C(=O)c6cccnc6)C(C)(C)[C@@H]5CC[C@]43C)[C@@H]12`, the growth is 69.1%.
On the same count and under the same terms, the value for `COc1ccc(C2=NN3C(C2)c2cc(Br)ccc2OC3c2ccncc2)cc1` (configuration not stated) was 94%; that for `C=CC(=O)NCc1cccc(Nc2ncc(Br)c(NCCCNC(=O)C3CCC3)n2)c1` was -23.2% (active).
Regarding `O=C(O)/C=C/c1cn(-c2ccccc2)nc1-c1ccc(F)cc1`, the growth is 105%.
Turning to `CCNCCNc1c(C)c(-c2ccc(C(F)(F)F)cc2)c(C#N)c2nc3ccccc3n12`, the growth was 109%.
